Screening data from PubChem BioAssay.
ADAM17 inh: ADAM17 inhibitors, primary screen, biochemical, QFRET. Disintegrin and metalloproteinase domain-containing protein 17 (Homo sapiens), P78536. recombinant ADAM17, EDANS/DABCYL FRET peptide cleavage. inhibition, % at 6.95 µM. 0.83% of 370,000 active. AID 720648, 2013;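 active = inhibition above the mean of compounds lying between control limits plus 3 SD, set per campaign, cut at about 8.5% in these data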;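 also: 0% = DMSO-only wells as the low control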
Target sequence (P78536 215-824 limits assumed): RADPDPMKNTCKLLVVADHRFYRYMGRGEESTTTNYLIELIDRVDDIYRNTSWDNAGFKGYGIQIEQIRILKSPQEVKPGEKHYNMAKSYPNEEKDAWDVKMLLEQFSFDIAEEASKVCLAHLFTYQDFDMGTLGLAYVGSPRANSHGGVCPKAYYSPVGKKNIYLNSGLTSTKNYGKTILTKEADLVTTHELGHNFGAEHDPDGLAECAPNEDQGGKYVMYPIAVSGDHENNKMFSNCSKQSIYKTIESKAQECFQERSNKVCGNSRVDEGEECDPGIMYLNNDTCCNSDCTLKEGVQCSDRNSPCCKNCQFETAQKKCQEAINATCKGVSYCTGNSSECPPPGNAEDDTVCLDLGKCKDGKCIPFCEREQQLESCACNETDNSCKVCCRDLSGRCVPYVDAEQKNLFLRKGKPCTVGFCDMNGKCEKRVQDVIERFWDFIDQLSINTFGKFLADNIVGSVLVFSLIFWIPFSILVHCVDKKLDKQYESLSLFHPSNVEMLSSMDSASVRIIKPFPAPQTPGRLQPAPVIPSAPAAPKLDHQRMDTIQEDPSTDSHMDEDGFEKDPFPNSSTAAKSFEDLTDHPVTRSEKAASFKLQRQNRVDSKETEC
proKLK7 act: proKLK7 zymogen activators, primary screen, biochemical, fluorescence intensity; Kallikrein-7 (Homo sapiens), P49862; purified proKLK7, EDANS-DABCYL substrate fluorescence; 100% is mature enzyme control, 0% vehicle; activation, % at 7 µM; 0.9% of 370,000 active; AID 652039, 2013;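 active = activation above the mean of all tested compounds plus 3 SD, computed per campaign excluding outliers beyond control limits, cut at about 13% in these data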
MPTP block: mitochondrial permeability transition pore inhibitors, primary screen, biochemical, isolated mouse mitochondria, absorbance. Ca2+ swelling absorbance, 30 min. inhibition, % at 10 µM. 1.4% of 360,000 active. AID 602449, 2012;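 active = inhibition of 50% or more, scaled per plate between neutral and stimulator controls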;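 also: 0% = DMSO wells given calcium and 100% = 1 mM EGTA wells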
ADAM10 inh: human ADAM10 inhibitors, primary screen, biochemical, QFRET, HTS. Disintegrin and metalloproteinase domain-containing protein 10 (Homo sapiens), O14672. recombinant ADAM10, EDANS/DABCYL FRET peptide cleavage, 3 h. inhibition, % at 7 µM. 0.62% of 370,000 active. AID 720582, 2013;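 active = inhibition above a per-campaign cutoff equal to the mean of compounds falling between control-based bounds plus 3 SD, cut at about 20% in these data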;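 also: 0% = DMSO wells while the 100% control is not disclosed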
rCAG binder: binders of r(CAG) RNA repeats, primary screen, biochemical, fluorescence; r(CAG) RNA repeat, TO-PRO-1 dye displacement fluorescence; inhibition, % at 3 µM; 1.3% of 370,000 active;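 active = inhibition above the plate cutoff, the mean of all test compounds on that plate plus 3 SD, cut at about 35% in these data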;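 also: 0% = DMSO alone and 100% = 100 µM mitoxantrone as full dye displacement; higher means more dye released from RNA so lower well fluorescence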
Pemphigus Ab inh: inhibitors of pemphigus antibody binding to DSG3, primary screen, biochemical, bead-based, flow cytometry, scFv-GFP; DSG3-coupled beads, scFv-anti-DSG3-GFP binding; hits give low values; 0.48% of 310,000 active; binding (percent of control), % at 10 µM; Desmoglein-3 (Homo sapiens), P32926;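 active = binding more than 3 SD below its plate's average and above zero; inconclusive = below that plate limit but binding exactly zero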;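 also: hits lower antibody fragment binding to DSG3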
MPTP counter: fluorescence retest of MPTP screen hits in isolated mitochondria, single concentration. AID 624504, 2012. membrane potential, Rhodamine 123 fluorescence. shares compounds with MPTP block. 78% of 5,000 active. inhibition, % at 10 µM; in the data active = inhibition above about 22%;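 also: 0% = DMSO vehicle and 100% = positive control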
MPTP abs DR: mitochondrial permeability transition pore inhibitors, dose response, biochemical, absorbance, uHTS hits | shares compounds with MPTP block | isolated mitochondria swelling | IC50, µM | 58% of 780 active | AID 651561, 2012; in the data active = IC50 below about 20 µM
MPTP cs DR: fluorescent counter-screen in isolated mitochondria, dose response, counter-screen for MPTP inhibitor project, biochemical, fluorescence, uHTS hits; shares compounds with MPTP block; isolated mitochondria counterscreen, fluorescence read-out; IC50, µM; 49% of 780 active; AID 651564, 2012; in the data active = IC50 below about 80 µM
Active calls of the source: *; i = inactive; ? = inconclusive; nt = no result shown; ! = a repeat was not active. An excerpt weighted towards active compounds, which were near 4.7% of everything screened.

SMILES	ADAM17 inh	proKLK7 act	MPTP block	ADAM10 inh	rCAG binder	Pemphigus Ab inh	MPTP counter	others
COC(=O)c1ccc(CN2C(=O)NC(Cc3c[nH]c4ccccc34)C2=O)cc1 (centres undefined)	0.6	1.1	81.5*	0.4	1.3	nt	18.2	MPTP abs DR=i;MPTP cs DR=24.6*
COCCNc1nc(Oc2ccccc2)c2sccc2n1	-19.5	0.2	0.6	-76.5	-0.6	nt	nt
Cc1cc(C)cc(N(CC(=O)NC2CCC(C)CC2)S(=O)(=O)c2ccc([N+](=O)[O-])cc2)c1 (centres undefined)	0.6	-0.1	nt	-1.8	0.9	nt	nt
Cc1nc2ccccc2c2c1CC(C(C)(Cl)Br)O2 (centres undefined)	-5.7	0.3	59.5*	-3.0	-4.0	103.0	83.5*
COc1ccc([C@H]2CC(=O)C=C(c3cccc(C#N)c3)C2)cc1	1.9	0.4	0.5	13.4	5.6	97.0	nt
Cc1nc(-c2ccccc2)nc2sc(C(=O)c3ccc(F)cc3)c(N)c12	-3.8	-0.3	3.0	1.0	-2.4	nt	nt
COC(=O)C1=C(C)N(Cc2ccccc2)C(=NCC(C)C)N[C@H]1c1cccc(C(F)(F)F)c1	nt	nt	86.0*	nt	nt	124.3	-1.6
O=C(Cc1ccc([N+](=O)[O-])cc1)Nc1cc(C(F)(F)F)cc(C(F)(F)F)c1	-2.7	0.2	76.8*	3.9	1.1	97.6	97.9*
O=C(Nc1nc(-c2cc3ccccc3o2)cs1)c1ccc(S(=O)(=O)N2CCCC2)cc1	0.1	-6.3	62.8*	0.0	3.6	93.2	81.6*
CCc1c(C)nc2ccc(Br)cc2c1Cl	1.0	0.5	96.8*	3.4	3.5	92.3	92.5*
CCC(=O)N1CCc2cc(S(=O)(=O)NCCC(=O)N3CCc4ccccc4C3)ccc21	0.2	-0.6	76.4*	-3.6	-3.0	96.5	61.1*
CN(C)S(=O)(=O)N1CCC(n2nccc2NC(=O)CCCc2ccccc2)CC1	0.6	0.3	-1.1	-4.4	-0.8	93.0	nt
O=C(CONS(=O)(=O)c1ccc(Cl)cc1)NCCNc1ncc(C(F)(F)F)cc1Cl	1.6	-0.4	70.2*	9.5	14.8	96.7	77.0*
CCC(C)(C)NC(=S)Nc1ccc(-c2nc3ccc(C)cc3s2)cc1	i	3.2	84.8*	i	7.8	96.0	34.4*
O=C(/C=C/c1ccc(F)cc1)Nc1cc(S(=O)(=O)N2CCOCC2)ccc1N1CCCC1	-3.9	0.0	0.0	-5.5	5.7	83.9	nt
CC1(C(=O)NCc2ccc(C(F)(F)F)cc2)CCN1Cc1ccc(-c2ccccc2)o1 (centres undefined)	-0.2	0.7	0.1	-4.0	0.2	nt	nt
Nc1[nH]c(C(=O)c2ccccc2)c(-c2cccc(C(F)(F)F)c2)c1C(=O)c1c[nH]c2ccccc12	7.0	0.3	nt	10.9	9.2	nt	nt
Cc1cc(/C(N)=N/OC(=O)Nc2ccc(Cl)cc2)no1	-4.7	0.3	57.2*	-3.2	-1.8	95.8	82.2*
Cc1ccc(-c2cc(-c3ccccc3[N+](=O)[O-])[nH]n2)c(O)c1	3.7	0.4	4.7	10.8	12.6	108.8	nt
O=S(=O)(c1ccc2c(c1)OCCO2)N1CCN(c2ncnc3sccc23)CC1	2.3	0.0	103.2*	9.2	1.9	nt	89.5*
CC(=O)c1sc(Nc2ccc(Oc3ccccc3)cc2)nc1C	-22.7	-3.6	3.0	-76.1	3.8	nt	nt
O=C1N/C(=C\c2ccc(O)cc2)C(=O)c2ccccc21	nt	nt	73.1*	nt	nt	128.0	-7.2
CCN(CC)S(=O)(=O)c1ccc(O)c(C(=O)OCC(=O)NC23CC4CC(CC(C4)C2)C3)c1	-8.2	-0.1	83.4*	-34.6	23.5	95.1	80.6*
Fc1ccc(NC(=S)NCCc2ccc(Cl)cc2)cc1	3.3	0.8	89.3*	-4.1	-0.5	107.8	89.9*
CCOC(=O)c1ccc(S(=O)(=O)Nc2ccc3cn[nH]c3c2)cc1	1.0	-0.3	54.9*	2.3	6.5	nt	38.5*
SMILES	ADAM17 inh	proKLK7 act	MPTP block	ADAM10 inh	rCAG binder	Pemphigus Ab inh	MPTP counter	others
CN(C)CCNc1oc(COc2ccc(-c3ccccc3)cc2)nc1C#N	nt	nt	74.6*	nt	nt	110.0	-17.8	MPTP abs DR=5.9*;MPTP cs DR=54*
COCc1cc(C)nc(OCC(=O)N/N=C/c2cc(C)n(-c3c(C)cccc3C)c2C)c1C#N	-17.6	0.2	55.5*	-43.0	1.1	96.3	0.5	MPTP abs DR=7.89*;MPTP cs DR=>80
c1ccc2c(CSc3ncnc4nc[nH]c34)cccc2c1	2.0	0.4	55.8*	7.5	3.3	112.1	41.3*
CC(C)(O)CNC(=O)Nc1ccc(Cl)c(Cl)c1	-4.3	-0.1	15.1	-4.7	-1.9	nt	nt
COC1=NC(=C(c2ccccc2)c2ccccc2)OC1=O	-2.3	0.5	1.0	-2.6	0.0	93.9	nt
CCn1nc(NS(=O)(=O)c2ccccc2[N+](=O)[O-])c2cc3ccc(C)cc3nc21	nt	nt	-1.0	nt	nt	101.2	nt
COc1ccc(-c2cc(C(=O)Nc3cc(OC)cc(C(=O)Nc4cccc(C(F)(F)F)c4)c3)[nH]n2)cc1	0.8	-0.4	54.9*!	-7.3	7.5	109.0	55.8*
CCN(CC)S(=O)(=O)c1ccc(O)c(C(=O)OCC(=O)Nc2ccc(OC(F)(F)F)cc2)c1	-3.9	0.3	101.6*	-8.4	19.7	99.8	83.9*
CCCCCCCCSc1nnc(CSc2nc3nc(C)cc(C)n3n2)o1	-1.8	-0.2	86.7*	2.2	-4.4	94.9	-1.9	MPTP abs DR=i;MPTP cs DR=49.7*
CCc1c(C)nc(SCC(N)=O)c(C#N)c1C	-2.0	0.7	-0.4	-8.4	0.3	100.6	nt
CSc1ccc2c(c1)C(N1CCN(C)CC1)Cc1ccccc1S2 (centres undefined)	-4.7	-0.1	104.0*!	-1.1	2.5	102.2	-17.5
Cc1ccccc1-c1ccc2c(c1)[C@@H]1C[C@H](N(C)C(=O)c3ccco3)[C@H]([C@H](C)O)CN1CC2	-14.8	2.6	nt	-61.3	3.5	nt	nt
Cc1ccccc1OCC(O)CN1CCN(CCN2C(=O)c3cccc4cccc(c34)C2=O)CC1 (centres undefined)	-6.2	1.2	2.1	-22.6	3.3	87.8	nt
Cc1cc(C(=O)CSc2n[nH]c(N)n2)c(C)n1-c1cc(F)ccc1F	-8.9	0.1	58.9*	2.1	15.5	103.2	3.2	MPTP cs DR=>80
CCOC(=O)CC[C@@H]1CC[C@]2(CCCN(C(=O)c3ccco3)C2)O1	2.7	-0.3	nt	3.2	2.8	nt	nt
